Measurements published in PubChem BioAssay (EPA / NIEHS).
Active and inactive are the calls of the source. The calls were made as follows: active = hit-call score of the fitted dose curve at least 0.9, where 1 is the maximum; inconclusive = response in the unintended direction; inactive = score below 0.9.

Experiment: Tanguay_ZF_120hpf_MORT_legacy: (Legacy) Oregon State University Tanguay Lab 120 Hour Post-fertilization zebrafish Assay for Mortality (AID 2283633)
Protocol: Tanguay_ZF_120hpf_legacy is a whole embryo, multiplexed endpoint assay using zebrafish larvae exposed for 120 hours post fertilization on a 96-well plate.Tanguay_ZF_120hpf_MORT_legacy is one of one assay component(s) measured or calculated from the Tanguay_ZF_120hpf_legacy assay. It is designed to make measurements of embryonic mortality as detected with brightfield microscopy of developing zebrafish embryos.Data from the assay component Tanguay_ZF_120hpf_MORT_legacy was analyzed into 1 assay endpoints. This assay endpoint, Tanguay_ZF_120hpf_MORT_legacy, was analyzed in the positive analysis fitting direction relative to DMSO as the negative control and baseline of activity. Using a type of viability reporter, gain-of-signal activity can be used to understand changes in developmentals as they relate to the whole embryo. To generalize the intended target to other relatable targets, this assay endpoint is annotated to the embryonic mortality intended target family, where the subfamily is embryonic mortality.
Zebrafish husbandry: Tropical 5D wild-type adult zebrafish were housed in at an approximate density of 1000 per 100 gallon tank at the Sinnhuber Aquatic Research Laboratory, Oregon State University, Corvallis, OR. Each tank was kept at standard laboratory conditions of 28C on a 14-h light/10-h dark photoperiod in fish water consisting of reverse osmosis water supplemented with a commercially available salt (Instant Ocean). Spawning funnels were placed into the tanks the night prior, and embryos were collected and staged. To increase bioavailability, the chorion was enzymatically removed using pronase (63.6mg/ml, >/= 3.5U/mg, Sigma-Aldrich: P5147) at 4 hours post fertilization (hpf) using a custom automated dechorionator.Chemical exposures: Six hpf dechorionated embryos were placed 1 embryo per well in a 96-well plate prefilled with 90 ul of EM using automated embryo placement systems (AEPS). Ten microliters of each row of dilution plate 2 was added to 2 exposure plates. The final DMSO concentration used was 0.64% (vol/vol). Thirty-two embryos were also exposed to 5uM trimethyltin chloride (positive control). Plates were sealed to prevent evaporation and foil covered to reduce light exposure and kept in a 28C incubator. Embryos were statically exposed until 120 hpf. At 24 hpf, embryos were assessed for photomotor response using a custom photomotor response analysis tool (PRAT) and for developmental toxicity endpoints (MO24: mortality at 24 hpf, DP: developmental progression, SM: spontaneous movement, and NC: notochord distortion). At 120 hpf, locomotor activity was measured using Viewpoint Zebralab and assessed for 18 endpoints. Zebrafish acquisition and analysis program (ZAAP), a custom program designed to inventory, acquire, and manage zebrafish data, was used to collect developmental endpoints as either present or absent (i.e., binary responses were recorded). If mortality occurred for an embryo (at either 24 or 120 hpf), the non-mortality endpoints were not measured.

Compound	outcome	AC50
CCOC(=O)C(C)(C)Oc1ccc(Cl)cc1	inactive	–
CC1(C)CC(N=C=O)CC(C)(CN=C=O)C1 (stereo not given)	inactive	–
c1cc(-c2ccncc2)ccn1	inactive	–
CCOC(=O)CCC(=O)OCC	inactive	–
CCOc1ccc2c(c1)C(C)=CC(C)(C)N2	inactive	–
C=CCc1ccc(O)c(OC)c1	inactive	–
Oc1ccc2c(c1)OC[C@@H](N1CCC(O)(c3ccc(F)cc3)CC1)[C@H]2O	inactive	–
NCCO	inactive	–
Nc1ccccc1N	inactive	–
CCCCCCCCCCCCCCCCCC(=O)O	inactive	–
CCCCCCOCCO	inactive	–
O=C(O)Cc1ccccc1Nc1c(Cl)cccc1Cl	–	30.6 µM (active)
FC(F)(F)C(F)(F)C(F)(F)C(F)(F)C(F)(F)C(F)(F)CCI	inactive	–
CCCCCCCCCCCCCCCC	inactive	–
Cc1ccc2ncccc2c1	inactive	–
CCCCCC(=O)O	inactive	–
CN1CCN(Cc2cc(-c3ccc4[nH]c(=O)oc4c3)co2)[C@@H](c2ccc(F)cc2)C1	inactive	–
Nc1nc(N)c2nc(CNc3ccc(C(=O)N[C@@H](CCC(=O)O)C(=O)O)cc3)cnc2n1	inactive	–
NCC1(Cc2noc(=O)[nH]2)CCCCC1	inactive	–
NS(=O)(=O)c1cc2c(cc1Cl)NCNS2(=O)=O	inactive	–

Compound	outcome	AC50
CC(=O)C(C)=CC1C(C)=CCCC1(C)C (stereo not given)	inactive	–
COC(=O)c1ccc(O)cc1	inactive	–
Cc1ccc(Cl)cc1	inactive	–
CC(=O)OCCOCCOCCOC(C)=O	inactive	–
CC1(C)NC(=O)NC1=O	inactive	–
CCCCOC(=O)CCCCCCCCC(=O)OCCCC	inactive	–
Cc1cc(NC(=O)C(=O)O)cc(C)c1Oc1ccc(O)c2c1CCC2	inactive	–
Cc1cc(=O)[nH]c(=S)[nH]1	inactive	–
COc1ccc2c(c1)c(CC(=O)O)c(C)n2C(=O)c1ccc(Cl)cc1	inactive	–
COc1ccc(S(=O)(=O)N2C(=O)[C@@](c3ccccc3OC)(N3C[C@H](O)C[C@H]3C(=O)N(C)C)c3cc(Cl)ccc32)c(OC)c1	inactive	–
Cc1ccc(C)c(C)c1	inactive	–
CCCCCCCCCCCC(=O)OC	inactive	–
Cc1cccc(C)c1O	inactive	–
COCCOCCOC	inactive	–
O=C(O)CCCCC(=O)O	inactive	–
OC[C@@H](O)[C@@H](O)[C@H](O)[C@H](O)CO	inactive	–
Oc1ccc2ccccc2c1N=Nc1ccccc1	inactive	–
CCCCCCCCCCCCCO	inactive	–
O=C(N[C@@H](Cc1ccccc1)[C@@H](O)C(=O)N1C[C@@H](O)[C@@H](O)C1)c1cc2cc(Cl)ccc2[nH]1	inactive	–
Cc1oc(-c2ccccc2)nc1CCOc1cccc2c1ccn2CCC(=O)O	inactive	–
